From PubChem BioAssay (NCI) come the findings set out here.

This is part of a sample that, as a whole, favours compounds with a hit. Of some 83,000 tested, about 20% had one in any assay.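 Note: values are percent growth. 100 is the growth of untreated cells, values between 100 and 0 indicate rising inhibition; between -100 and 0 indicates cell death.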 Activity calls are given as the source filed them. The calls were made as follows: active = growth percent below 10; inactive = the rest.

The experiment has as its system HL-60(TB) leukemia. The experiment can be described thus: NCI-60 one-dose screen, 48 h (100 = growth as untreated, 0 = no growth, -100 = all killed). To be noted: 10 µM unless noted.
For the molecule `COc1ccc(C2(O)CCCCC2)cc1`, the growth was 95.6% (inactive).

In the case of `CCc1cc2c(cc1N1CCC(N3CCOCC3)CC1)C(C)(C)c1[nH]c3cc(C#N)ccc3c1C2=O`, the growth is -6.15% (active).

For the molecule `CCC(=O)Nc1ccc(-c2nc(-c3cccc(OC)c3)c(-c3ccnc(Br)c3)[nH]2)cc1`, the growth is 49.5% (inactive). Under `Cc1ccccc1NC(=O)N/C(N)=N/c1nc2ccccc2s1` stands -23.2% (active). The same measure for `COc1cc2c(cc1OCCCCN1CCN(CC(=O)Nc3ccc(Cl)cc3C(=O)c3ccccc3Cl)CC1)N=CC1CCCN1C2=O` (stereo not given): -72.1% (active); for `Cc1ccc(Nc2ccc(O)c3c2C(=O)c2c(O)ccc(Nc4ccc(C)cc4)c2C3=O)cc1`: 108% (inactive); for `CCOC(=O)c1sc2nc(-c3cc(OC)c(OC)c(OC)c3)nc(N3CCOCC3)c2c1C`: 24.7% (inactive). `CN(C)c1ccc(C2CC(c3ccccc3)=NN2/C=C2\SC(=O)NC2=O)cc1` (stereo not given): the growth was 84.7% (inactive). As for `S=c1[nH]c2cc(Cl)ccc2o1`, the growth was 86.5% (inactive).

On to `CC(O)CN(CC(C)O)N(CC(C)O)CC(C)O` (stereo not given), for which the growth was 102% (inactive). Consider `CSC[C@H](NC(=O)COc1cccc2cnccc12)C(=O)NC(Cc1ccccc1)C(O)C(=O)N1CSC[C@H]1C(=O)NC(C)(C)C` (stereo not given in full), for which the growth was 140% (inactive). `O=C1c2cc([N+](=O)[O-])ccc2-c2cc(Cl)c(NC(=O)C(F)(F)F)cc21`: the growth was 75.6% (inactive). Turning to `Nc1c(C(=O)Nc2cccc(Cl)c2)sc2nc3c(cc12)CCCC3`, the growth is 78.8% (inactive).

Consider `O=c1cc(NC2CCN(CCCc3ccccc3)CC2)c2cc(Cl)ccc2o1`, for which the growth was -7.02% (active). As for `COc1ccc(-c2nc(SCC(C)C)nc(Nc3ccccc3)c2C#N)cc1`, the growth is 88.6% (inactive). As to `O=[N+]([O-])c1cc(CCl)ccc1OCCBr`, the growth was 119% (inactive). The same measure for `CC(=O)c1c(C)[nH]c(-c2nc3ccc(N4CCN(C)CC4)cc3[nH]2)c1-c1ccc2c(c1)OCCO2`: -0.621% (active); for `CNC(=O)c1ccccc1Sc1ccc2c(/C=C/c3ccccn3)n[nH]c2c1`: 12.6% (inactive); for `Fc1ccc(-c2nnc(N3CCOCC3)c3ccccc23)cc1`: 264% (inactive).

Consider `COc1ccc(C(=O)c2cc(C)c(OC)c(C)c2)c(OC)c1NC(C)=O`, for which the growth is -26.3% (active). With `NC(=S)NN=C1CCCC1`, the growth is 95.1% (inactive). Turning to `COC(=O)CCCCN=Cc1c(O)c(O)c(C(C)C)c2cc(C)c(-c3c(C)cc4c(C(C)C)c(O)c(O)c(C=NCCCCC(=O)OC)c4c3O)c(O)c12`, the growth was 10.9% (inactive). With `CCN1C(=O)N(CC)C2C1N=C(SC)N2/N=C/C=C/c1ccccc1OC` (stereo not given), the growth is -13.4% (active). Under `COc1ccc2nc(-c3c(-c4ccccc4)nc4ncccn34)[nH]c2c1` stands 98% (inactive); under `COC(=O)c1nc(N)nc(C(=O)OC)c1C(=O)c1ccc(F)cc1`, 115% (inactive); under `C=C1C(=O)O[C@H]2[C@H]1CC/C(COC(=O)NCC(=O)Nc1ccc(OC)c(C(N)=O)c1O)=C\CC[C@@]1(C)O[C@@H]21`, -7.13% (active). In the case of `O=c1c2c(=NCCCN3CCCC3)cc3c(=O)n(CCCN4CCCC4)c(=O)c4c(NCCCN5CCCC5)cc(c(O)n1CCCN1CCCC1)c2c4-3`, the growth is 29.9% (inactive). With `Clc1cc2c(nn1)Nc1ccccc1S2`, the growth was 102% (inactive).

On to `CCN(CC)CCOc1ccc2c(-c3ccccc3)c(-c3ccc(OC)cc3)c(=O)oc2c1`, for which the growth is 48.8% (inactive). For the molecule `NS(=O)(=O)c1ccc(N/C=C/C(=O)c2cc3ccccc3oc2=O)cc1`, the growth is 100% (inactive). Consider `COC(c1ccc2ccccc2c1)C(C)C(F)F` (stereo not given), for which the growth is 103% (inactive). As for `c1ccc2[nH]c(Cc3nc4ccccc4[nH]3)nc2c1`, the growth is 75.6% (inactive).

For `O=C(NCCCNc1cc(-c2cn(-c3ccccc3)nc2-c2cccc(O)c2)ccn1)c1ccc(F)cc1`, the growth is -2.74% (active). As to `CCN(CC)CCNc1ccc(C)c2sc3cc(C)ccc3c(=O)c12`, the growth was 64.1% (inactive). Take `Clc1cccc(Nc2ncnc3ccc(-c4cnc5[nH]ccc5c4)cc23)c1`: the growth was 105% (inactive). The same measure for `CNS(=O)(=O)c1cccc(-c2ccc3c4c(n(C)c(=O)c3c2)-c2ccccc2C4=O)c1`: -4.99% (active). On to `O=C(/C=C/c1cccc([N+](=O)[O-])c1)c1ccc(O)c(CN2CCN(c3cc4c(cc3F)c(=O)c(C(=O)O)cn4C3CC3)CC2)c1`, for which the growth is 8.41% (active). As to `Cc1ccc(C(=O)N/N=C/c2cccc(Oc3ccccc3)c2)cn1`, the growth was 9.21% (active).

Take `C=C1CCC2C3(C)COC(c4ccc(SC)cc4)OC3CCC2(C)C1C/C=C1/C(=O)OCC1O` (stereo not given): the growth was -12.1% (active).

Turning to `COc1cc(N)c2ncccc2c1SC`, the growth was 107% (inactive).
